# A number with no mark means an inactive call. Calls follow the shape of the dose curve; as a rule, active = well fitted inhibition curve with a large enough effect; inconclusive = small, poorly fitted or top-dose-only effect; inactive = no such curve, though single readings can be large or run the other way.
# Target: Single-stranded DNA cytosine deaminase (Homo sapiens) (UniProt Q9GZX7)
# Assay: Validation qHTS assay for inhibitors of Activation Induced Cytidine Deaminase (AID): AID signal (AID 1347429)
# Details: Recombinant AID, FRET ssDNA deamination with UDG, fluorescence; series mostly up to 115 µM; activity change, negative = inhibition: at the top concentration
# Procedure, shortened: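 Fluorescence at 540 nm excitation and 590 nm emission reports ssDNA cytosine deamination by AID, with UDG in the same well. Compound-treated reactions ran 4 hr at room temperature with DJC20/DJC23 substrate, followed by 30 min NaOH treatment.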
# % is scaled to controls: 0 for no effect and ±100 for the full control effect.
# Sequence of Single-stranded DNA cytosine deaminase (Homo sapiens) (Q9GZX7 whole entry, looked up): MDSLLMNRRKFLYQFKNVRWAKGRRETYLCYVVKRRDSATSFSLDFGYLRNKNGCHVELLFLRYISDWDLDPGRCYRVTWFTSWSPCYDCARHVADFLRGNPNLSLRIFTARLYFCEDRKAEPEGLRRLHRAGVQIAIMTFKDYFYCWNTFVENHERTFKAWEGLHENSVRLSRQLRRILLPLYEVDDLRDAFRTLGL
row,SMILES,"activity change, negative = inhibition"
1,CCCCOc1cc(CC2CNC(=O)N2)ccc1OC (stereo not given),18%
2,NCCCCN=C(N)N,14.5%
3,CSC(=N)N,20.8%
4,Nc1ccc(CCNc2ncnc3c2ncn3C2OC(CO)C(O)C2O)cc1 (stereo not given),44.8%
5,Cn1c(=O)c2c(nc(/C=C/c3cccc(Cl)c3)n2C)n(C)c1=O,-0.437%
6,O=c1ccc2c(OCCCCc3ccccc3)c3ccoc3cc2o1,11%
7,CC(C)C[C@H](NC(=O)C1OC1C(=O)O)C(=O)NCCCCN=C(N)N (stereo not given in full),12.7%
8,C=CC[C@H](N)C(=O)O,3.23%
9,C[C@H]1CC2C3CCC4=CC(=O)C=C[C@]4(C)[C@@]3(Cl)[C@@H](O)C[C@]2(C)[C@@]1(O)C(=O)CO (stereo not given in full),1.75%
10,CCCn1c(=O)c2[nH]c(-c3ccc(S(=O)(=O)O)cc3)nc2n(CCC)c1=O,16.5%
11,Cc1nc2n(c(=O)c1CCN1CCC(c3noc4cc(F)ccc34)CC1)CCCC2O (stereo not given),71.1%
12,CC(C)(C)c1ccc(/C=C/C(=O)Nc2ccc3c(c2)OCCO3)cc1,-4.88%
13,NCCCNCCCCNCCCN,292%
14,CC[N+](CC)(CC)CC(=O)Nc1c(C)cccc1C,18.3%
15,NCC(O)(CS(=O)(=O)O)c1ccc(Cl)cc1 (stereo not given),1.08%
16,O=c1[nH]ccc2c(O)cccc12,47.7%
17,COCc1nc2c([nH]1)c(=O)n(C)c(=O)n2CC(C)C,21.7%
18,CCC(=O)N1CCN(C(=O)c2ccccc2)CC1,22.9%
19,COC(=O)C1=C(C)NC(C)=C([N+](=O)[O-])C1c1ccccc1C(F)(F)F (stereo not given),16.9%
20,CCC1(O)CC2CN(CCc3c([nH]c4ccccc34)[C@@](C(=O)OC)(c3cc4c(cc3OC)N(C=O)C3[C@]45CCN4CC=C[C@@](CC)([C@@H](OC(C)=O)[C@]3(O)C(=O)OC)[C@H]45)C2)C1 (stereo not given in full),17%
